An excerpt weighted towards active compounds, which were near 15% of everything screened.
HCMV inh: qHTS Assay for inhibitors of the human cytomegalovirus (HCMV). AID 1259415, 2018. 4.5% of 410,000 active. HFF cells, HCMV-luciferase reporter, 72 h; active compounds read low. activity change, negative = inhibition, % at 57.5 µM; in the data active means activity change below about -60%; inconclusive means no clear call, values can overlap the other calls; inactive means above about -39%
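Human foreskin fibroblasts infected with luciferase-reporter HCMV at MOI 1 PFU/cell, compounds at two doses. Luciferase measured 72 h post infection; normalized to buffer-only basal and Salinomycin (10uM) controls.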
Sm TGR block: qHTS Assay for the Inhibitors of Schistosoma Mansoni Peroxiredoxins. Schistosoma mansoni thioredoxin glutathione reductase (TGR), Q962Y6. purified TGR, DTNB reduction, TNB absorbance 405 nm. Potency, µM (top dose mostly 114 µM), actives largely listed as inhibitors. 3% of 360,000 active; further: nearly all actives have a fitted effect of over 60% in size
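TGR 20 nM + NADPH 100 uM (dispensed conc.), cpd preinc 15 min RT; start with NADPH (500 uM addition) then DTNB (15 mM addition). Kinetic TNB absorbance, 405 nm filter. Four-parameter Hill fit across titration.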
HCV inh: qHTS Assay for Inhibitors of Hepatitis C Virus (HCV). Huh7.5.1 HCVcc-Cre infection, luciferase reporter, 44 h. Potency, µM (top dose mostly 41.8 µM), hits mostly inhibitors. 3.4% of 340,000 active
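1,000 cells/well; 4 h culture; + compound; + HCVcc-Cre (~0.5 moi); 44 h; luciferase substrate, RT 15 min; read 15 sec.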
SARS PLP yeast: qHTS of Yeast-based Assay for SARS-CoV PLP; S. cerevisiae expressing SARS-CoV PLpro, growth rescue; Potency, µM (doses to about 32.9 µM), most hits filed as activators; 0.19% of 330,000 active; AID 485353, 2010; calls by dose curve; further: nearly all actives have a fitted effect of over 55% in size
Pf growth 96h: Primary qHTS for delayed death inhibitors of the malarial parasite plastid, 96 hour incubation | P. falciparum luciferase reporter growth, 96 h | Potency, µM (doses to about 28.7 µM), hits mostly inhibitors | 6.9% of 320,000 active | AID 504834, 2011
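Erythrocytes infected with luciferase-expressing P. falciparum were dispensed at 2% hematocrit and 0.05% parasitemia (final), then incubated with compounds 96 hours at 37 C in 5% CO2. Luminescence after detection reagent addition reported growth.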
Pf growth 48h: Primary qHTS for delayed death inhibitors of the malarial parasite plastid, 48 hour incubation; Potency, µM (series often up to 28.7 µM), actives largely listed as inhibitors; 5.9% of 310,000 active; P. falciparum luciferase growth in erythrocytes, 48 h
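Here the parasites carry a stable luciferase gene and grow inside erythrocytes in Albumax-based RPMI medium with compound for one erythrocytic cycle. Activity is scored as loss of luminescent signal.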
Large screens that a line does not name were inactive. Unless noted, the call rests on the fitted dose curve; in most records, active means well fitted curve in the direction sought with a large enough effect; inconclusive means small, poorly fitted or top-dose-only effect, or another doubt; inactive means no such curve, though single readings can be large; an effect the other way counts as inactive or inconclusive.

COc1cc(-c2nc(-c3cccc(Cl)c3)c(-c3ccccc3)[nH]2)cc(OC)c1OC	none (no result: HCV inh, SARS PLP yeast, Pf growth 96h, Pf growth 48h)
O=C(Nc1ccc(C(=O)N2CCCC(CO)C2)cc1)c1ccc(Br)o1 (stereo not given)	none (no result: Sm TGR block, Pf growth 96h, Pf growth 48h)
O=C1[C@@H](Oc2ccccc2)[C@@H](c2cccnc2)N1c1ccccc1	HCV inh 35µM (no result: Sm TGR block, Pf growth 96h, Pf growth 48h)
CCC(C)NC(=O)CSc1nnc(-c2cc(-c3ccc(C)cc3)nc3ccccc23)n1N (stereo not given)	Pf growth 96h 12µM (no result: Pf growth 48h)
CCCCn1nc2cc(C(=O)NC3CCCc4ccccc43)ccc2c1OCC (stereo not given)	HCMV inh inconclusive, HCV inh 1.78µM, Pf growth 96h inconclusive
Cc1ccc(NC(=O)CN(C)C(=O)COC(=O)c2ccc(Cl)cc2O)cc1	none
O=C(CNc1cccc2ccccc12)N/N=C/C(Br)=C/c1ccccc1	none
Cc1ccc(S(=O)(=O)n2nc(OC(=O)c3c(-c4ccccc4Cl)noc3C)cc2N)cc1	Pf growth 96h 2.1µM
O=C(NCc1ccccn1)C1CCN(S(=O)(=O)c2cc(Cl)ccc2Cl)CC1	HCMV inh -61.9, HCV inh inconclusive
CCCCCC(CC(=O)NO)C(=O)NC(C(=O)N1CCCC1CO)C(C)C (stereo not given)	HCMV inh -69.1, HCV inh inconclusive, Pf growth 96h 2.94µM, Pf growth 48h 3.29µM (no result: SARS PLP yeast)
CCN1C(=O)N/C(=C/c2cc(C)n(Cc3ccccc3)c2C)C1=O	HCMV inh inconclusive, HCV inh 10µM, Pf growth 96h inconclusive, Pf growth 48h inconclusive
COc1ccc(Cc2nnc(NC(=O)c3cccc([N+](=O)[O-])c3C)s2)cc1	Pf growth 96h 0.47µM
COCCn1c(SCC(=O)Nc2ccc(F)cc2F)nc2c([nH]c3ccccc32)c1=O	none
C[C@H]1CC[C@H]2C(=O)N3[C@H](c4ccccc4Br)[C@@H](C)CC[C@H]3C(=O)N2[C@@H]1c1ccccc1Br	Pf growth 96h 5.2µM, Pf growth 48h inconclusive (no result: HCMV inh)
CCCOC1CCCN(Cc2nc(-c3ccc(C(=O)OC)cc3)no2)C1 (stereo not given)	none
CC(c1ccccc1)N(CCC(c1ccccc1)C1CCOC(C)(C)C1)C(=O)c1ccco1 (stereo not given)	HCMV inh -101, Pf growth 48h 12µM
Cn1nc(C(=O)NCC2COc3ccccc3O2)c2ccccc2c1=O (stereo not given)	Pf growth 96h inconclusive, Pf growth 48h inconclusive
O=C1NC[C@H](CCCCN2C[C@H](Cc3ccccc3)N(CCc3ccc(O)cc3)C(=O)C2=O)N(CC2CCCCC2)C1=O	none (no result: Sm TGR block, HCV inh, SARS PLP yeast, Pf growth 96h, Pf growth 48h)
CNCCCOc1ccc(C(C)(C)c2ccccc2)cc1	Pf growth 96h 9.28µM (no result: HCMV inh, HCV inh, Pf growth 48h)
CC(=O)c1cccc(NC(=O)Cn2nc(C(F)(F)F)c3c2CCC3)c1	none (no result: HCV inh, SARS PLP yeast, Pf growth 96h, Pf growth 48h)
N#C/C(=N\Nc1cccc(Cl)c1)C(=O)c1ccccc1	HCMV inh -86.7, HCV inh inconclusive
C[C@@H]1ON(C)[C@H]2C[C@H]3c4[nH]c5ccccc5c4CCN3C[C@@H]12	none (no result: Sm TGR block, HCV inh, SARS PLP yeast, Pf growth 96h, Pf growth 48h)
CC(C)(C)c1nc(SCC(=O)NNC(=O)c2ccccc2)c2ccccc2n1	HCMV inh -63, HCV inh inconclusive
C#CCOCCOCCOCCNc1nc(N2CCN(C(=O)[C@H]([C@@H](C)O)n3cc(CCCCN)nn3)CC2)nc(N2CCN(C(=O)[C@H](C)n3cc(CCCN=C(N)N)nn3)CC2)n1	Pf growth 96h inconclusive (no result: HCMV inh)
O=C(CC1OC(=O)c2ccccc21)NCC1COc2ccccc2O1 (stereo not given)	none
COCCNC(=O)C1(C)CCCN(C(=O)c2ccc(OC)c(OC)c2)C1 (stereo not given)	none (no result: Sm TGR block, HCV inh, SARS PLP yeast, Pf growth 96h, Pf growth 48h)
Cc1cc(C)c(S(=O)(=O)c2cccc(Cl)c2)c(=O)[nH]1	none (no result: Pf growth 48h)
CSCc1c(C(=O)Nc2ccccc2N2CCOCC2)oc2ccccc12	Pf growth 48h 11.7µM
Cc1cc(C)n(Cc2cccc(C(=O)N/N=C/c3cccnc3)c2)n1	none

Bioassay records (PubChem BioAssay)
